# Measurements as given in PubChem BioAssay (NCATS).
# Where “and” joins values, the source holds several entries; their conditions need not be identical. Equal values may be shown once. Records with an inconclusive call do not appear. Calls of active or inactive are those of the source. Unless noted, no rule for the calls is given here.
# What was measured:
# [1] = qHTS profiling of the MIPE4 collection as inhibitors of Plasmodium falciparum (DD2) proliferation (Rep 2) (AID 743346); details: P. falciparum Dd2 in erythrocytes, SYBR Green DNA, 72 h; at 28.5 µM unless noted
# How it was run: (§1)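 Erythrocytes infected with P. falciparum (0.3% parasitemia, 2.5% hematocrit) incubated with compounds 72 h at 37 C, 5% CO2. Lysis with saponin/Triton buffer containing SYBR Green I, overnight at room temperature in the dark; DNA fluorescence (485/535 nm) normalised to 0.29 uM artemisinin and DMSO.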
# [2] = qHTS profiling of the MIPE4 collection as inhibitors of Plasmodium falciparum (HB3) proliferation (AID 743347);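 also: plate controls were DMSO vehicle wells for no effect and artemisinin wells for full effect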; details: P. falciparum HB3 in erythrocytes, SYBR Green DNA, 72 h; at 28.5 µM unless noted
# How it was run: as §1
# [3] = High-throughput drug toxicity screening in the BPDCN cell line Gen2.2 (AID 1224824); details: Gen2.2 BPDCN cells; at 45.8 µM (top of the series) unless noted;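 also: cells exposed to compounds for 48 h before reading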
# How it was run: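 Gen2.2 cells (500/well) in phenol red-free RPMI with 10% FBS were exposed to compounds for 48 h at 37 °C, 5% CO2. Viability was read by CellTiter-Glo luminescence and normalized to DMSO (100%) and 9.2 uM bortezomib (0%).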
# [4] = High-throughput drug toxicity screening in the BPDCN cell line Cal-1 (AID 1224825); details: Cal-1 BPDCN cell viability, qHTS; at 45.8 µM (top of the series) unless noted
# How it was run: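 Exponentially growing Cal-1 cells, 500 per well in phenol red-free RPMI with 10% FBS, were exposed to compounds for 48 h at 37 °C, 5% CO2. Viability was read by CellTiter-Glo luminescence and normalised to DMSO (100%) and 9.2 uM bortezomib (0%).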
# [5] = qHTS assay for measurement of the activity of small molecule inhibitors on Zika virus induced Caspase-3 activity in human iPSC derived neural progenitor cells (hNPCs) (AID 1224857; active = well fitted inhibition curve with a large enough effect; also: nearly all actives have a fitted effect of over 65% in size; also: potency is read from the fitted curve at half-maximal effect); details: hNPCs ZIKV-induced caspase-3/7, Caspase-Glo luminescence, 6 h; series mostly up to 45.7 µM
# How it was run: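 hNPCs seeded 350 cells/well, cultured 16–20 h; compounds added 1 h before ZIKV (2 FFU/cell), 37 C 6 h. Caspase-Glo 3/7 luminescence after 30 min RT; % inhibition from induction scaled to uninfected (0%) and infected (100%) wells.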
# [6] = qHTS assay for measurement of the activity of small molecule inhibitors on Zika virus induced Caspase-3 activity in human astrocytoma cells (AID 1224859; active = well fitted inhibition curve with a large enough effect;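 also: plate controls were ZIKV-infected untreated cells for no effect and uninfected cells for full effect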); details: SNB-19 ZIKV-induced caspase-3/7, luminescence, 6 h; series mostly up to 45.7 µM
# How it was run: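 Luminescence read-out (Caspase-Glo 3/7, 30 min RT) of caspase activity in SNB-19 cells infected 6 h with ZIKV, 2 FFU/cell, after 1 h compound pretreatment; % inhibition from induction normalised to uninfected (0%) and infected (100%) wells.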
# [7] = qHTS Screen of the MIPE 4.0 Collection Against Ewings Sarcoma (RDES) (AID 1259252; active = well fitted inhibition curve with a large enough effect; also: nearly all actives have a fitted effect of over 35% in size; also: potency is read from the fitted curve at half-maximal effect); details: RD-ES Ewing sarcoma viability, CellTiter-Glo, 48 h; series mostly up to 45.8 µM
# How it was run: (§2)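 Here, cells in 5% FBS RPMI were exposed for two days (48 h) to compound dilutions added four hours after plating. ATP-based CellTiter-Glo luminescence measured viability, normalized to vehicle and no-cell blanks.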
# [8] = qHTS Screen of the MIPE 4.0 Collection Against Ewings Sarcoma (TC71) (AID 1259253; active = well fitted inhibition curve with a large enough effect; also: nearly all actives have a fitted effect of over 40% in size; also: potency is read from the fitted curve at half-maximal effect); details: TC71 Ewing sarcoma viability, CellTiter-Glo, 48 h; series mostly up to 45.8 µM
# How it was run: as §2
# [9] = qHTS Screen of the MIPE 4.0 Collection Against Ewings Sarcoma (EW8) (AID 1259255; active = well fitted inhibition curve with a large enough effect; also: nearly all actives have a fitted effect of over 35% in size; also: potency is read from the fitted curve at half-maximal effect;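 as to viability: 100% = DMSO-treated cells and 0% = medium-only wells without cells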); details: EW8 Ewing sarcoma viability, CellTiter-Glo, 48 h; series mostly up to 45.8 µM
# How it was run: as §2
# [10] = qHTS Screen of the MIPE 4.0 Collection Against Ewings Sarcoma (TC32) (AID 1259256; active = well fitted inhibition curve with a large enough effect; also: nearly all actives have a fitted effect of over 45% in size; also: potency is read from the fitted curve at half-maximal effect); details: TC32 Ewing sarcoma viability, CellTiter-Glo, 48 h; series mostly up to 45.8 µM
# How it was run: as §2
Compound,"parasite growth, % of control (lower = inhibition) [1]","growth, % of control [2]","cell viability, % of control (lower = more cytotoxic) [3]",viability (% of control) [4],Potency [5],Potency [6],Potency [7],Potency [8],Potency [9],Potency [10]
CC(=O)O[C@]1(C(C)=O)CC[C@@H]2[C@@H]3C[C@H](C)C4=CC(=O)CC[C@]4(C)[C@H]3CC[C@@]21C,22%,16.6%,75.1%,95.7%,inactive,inactive,–,–,–,–
C[C@H](NC(=O)C(=O)Nc1ccccc1C(C)(C)C)C(=O)N[C@@H](CC(=O)O)C(=O)COc1c(F)c(F)cc(F)c1F,49.8%,405%,200%,8.98%,2.35 µM (active),–,inactive,inactive,inactive,inactive
CC(C)(C(=O)NCC(F)(F)C(F)(F)F)C(=O)N[C@@H]1C(=O)Nc2ccccc2-c2ccccc21,11.3%,10.3%,71.1%,5.17%,inactive,inactive,–,–,–,–
CCc1ccc(C=C2SC(=S)NC2=O)cc1,115%,87.9%,159%,83.2%,20.9 µM (active),–,inactive,inactive,inactive,inactive
CC(C)C(=O)Nc1ncc(-c2cc(C(F)F)nn2-c2c(Cl)cccc2Cl)s1,18.7%,11.3%,113%,6.45%,inactive,inactive,–,–,–,–
COc1ccc2c3c1OC1C[C@@H](O)C=C[C@@]31CCN(C)C2 (some centres undefined),–,69.6%,113%,96.5%,inactive,–,–,20.9 µM (active),–,–
CCC(CC)[C@H](NC(C)=O)[C@@H]1[C@H](O)[C@@H](C(=O)O)C[C@@H]1N=C(N)N,–,97.8%,81.8%,105%,inactive,–,inactive,inactive,inactive,inactive
O=c1c(-c2ccc(O)cc2)coc2cc(O)ccc12,89.3%,89.3%,119%,109%,11.2 µM (active),–,–,–,inactive,–
CN(C)C1CCN(C(=O)c2ccc(NC(=O)Nc3nc(N4CCOCC4)nc(N4CCOCC4)n3)cc2)CC1,9.5%,4.82%,6.71%,12.5%,inactive,–,–,0.0743 µM (active),–,–
O=C(O)c1ccc(-c2cc3cccnc3c(-c3ccc4nonc4c3)n2)cc1,37.1%,3.01%,30.2%,18.7%,inactive,inactive,–,–,–,–
O=C(NOCC(O)CO)c1cc(Br)c(F)c(F)c1Nc1ccc(I)cc1F (centres undefined),100%,77.4%,1.76%,57.3%,inactive,inactive,–,–,–,–
CC(=O)Nc1ccc([C@H](C)C(=O)Nc2ncc(C(C)C)s2)cc1,7.23%,2.84%,7.33%,6.1%,14.8 µM (active),–,–,2.96 µM (active),5.9 µM (active),4.18 µM (active)
CCCCCCCCCCCC1=C(O)C(=O)C=C(O)C1=O,16.4%,27.2%,52.7%,15.1%,inactive,–,–,–,inactive,23.5 µM (active)
O=c1cc(-c2ccccc2)oc2cc(O)cc(O)c12,49.8%,43.5%,45.9%,52.1%,20.9 µM (active),–,–,–,–,inactive
CC(C(=O)O)c1ccc(-c2ccccc2)c(F)c1 (centres undefined),–,96%,84.9%,96.9%,16.6 µM (active),–,18.7 µM (active),–,inactive,11.8 µM (active)
CCOC(=O)O[C@]1(C(=O)OCCl)CC[C@@H]2[C@H]3CCC4=CC(=O)C=C[C@]4(C)[C@@H]3[C@@H](O)C[C@@]21C,44.6%,68.7%,84.3%,77.6%,inactive,–,–,inactive,–,–
Nc1ncnc2ccccc12,82.3%,77%,145%,100%,inactive,–,–,–,inactive,inactive
CC(=O)N(C)C1(c2ccccc2)CCN(CCC[C@]2(c3ccc(Cl)c(Cl)c3)CCCN(C(=O)c3ccccc3)C2)CC1,38.7%,7.98%,9.34%,7.8%,inactive,–,–,20.9 µM (active),23.5 µM (active),–
C=CCc1ccc(O)c(-c2ccc(O)c(CC=C)c2)c1,27.4%,3.7%,34.9%,21.1%,inactive,inactive,–,–,–,–
O=C(O)c1cc(O)c2c(c1)C(=O)c1cccc(O)c1C2=O,43.2% [at 57.5 µM],44.1% [at 57.5 µM],168% [at 92.2 µM],124% [at 92.2 µM],38.2 µM (active),–,–,inactive,–,–
CC(C)(C)COc1ccc(-n2cc(C(=O)O)cn2)cc1C#N,76.9%,67.6%,112%,106%,14.8 µM (active),–,–,inactive,inactive,inactive
O=C1C(Cl)=C(NCCN2CCOCC2)C(=O)c2ncccc21,16%,10.3%,2.36%,0.784%,2.35 µM (active),–,8.33 µM (active),6.62 µM (active),3.72 µM (active),2.64 µM (active)
O=c1cc(-c2ccccc2)oc2cc(O)c(O)c(O)c12,28.3%,6.52%,151%,91.7%,–,inactive,–,23.5 µM (active),–,–
CC(C)C(=O)Oc1ccc(CO)cc1[C@H](CCN(C(C)C)C(C)C)c1ccccc1,20.1%,45.5%,126%,102%,–,inactive,inactive,inactive,inactive,–
O=C(O)CCC1CCC(c2cc(F)ccc2F)(S(=O)(=O)c2ccc(Cl)cc2)CC1 (centres undefined),51.1%,82.6%,8.09%,9.48%,inactive,–,–,–,–,11.8 µM (active)
CN(C)c1cc(NC(=O)CNC(C)(C)C)c(O)c2c1C[C@@H]1C[C@H]3[C@H](N(C)C)C(=O)C(C(N)=O)=C(O)[C@@]3(O)C(=O)C1=C2O,106%,98.7%,142%,97.2%,–,inactive,inactive,inactive,inactive,inactive
OC[C@H]1O[C@@H](n2cnc3c2NC=NC[C@@H]3O)C[C@H]1O,146%,97.8%,188%,109%,inactive,–,–,–,–,–
CC(C)OC(=O)CCCC=CC[C@@H]1[C@H](C=C[C@@H](O)COc2cccc(C(F)(F)F)c2)[C@H](O)C[C@@H]1O,33.1%,15.8%,286%,63.7%,–,inactive,inactive,16.6 µM (active),–,inactive
COc1ccc(C2Sc3ccccc3N(CCN(C)C)C(=O)C2OC(C)=O)cc1 (centres undefined),33.4% and 89.9%,60.2% and 101%,150%,90%,–,inactive,–,inactive,inactive,–
